# Data from article PMC7862700, “An all-to-all approach to the identification of sequence-specific readers for epigenetic DNA modifications on cytosine”.
# Columns and labels:
# Assay in all cases: DAPPL (digital affinity profiling via proximity ligation, sequencing); 10 mM Tris-HCl pH 7.5, 50 mM NaCl, 1 mM DTT, 4% glycerol, room temperature, 30 min; GST-TFs on glutathione beads, 16-mer random dsDNA library, 0.1% formaldehyde crosslink after washing; high values mean tight binding
# [1] = target: T1, FLI1 (Homo sapiens, UniProt Q01543 1-452); settings: protein: recombinant; tags: N-terminal GST; dsDNA, one strand shown
# T1 sequence: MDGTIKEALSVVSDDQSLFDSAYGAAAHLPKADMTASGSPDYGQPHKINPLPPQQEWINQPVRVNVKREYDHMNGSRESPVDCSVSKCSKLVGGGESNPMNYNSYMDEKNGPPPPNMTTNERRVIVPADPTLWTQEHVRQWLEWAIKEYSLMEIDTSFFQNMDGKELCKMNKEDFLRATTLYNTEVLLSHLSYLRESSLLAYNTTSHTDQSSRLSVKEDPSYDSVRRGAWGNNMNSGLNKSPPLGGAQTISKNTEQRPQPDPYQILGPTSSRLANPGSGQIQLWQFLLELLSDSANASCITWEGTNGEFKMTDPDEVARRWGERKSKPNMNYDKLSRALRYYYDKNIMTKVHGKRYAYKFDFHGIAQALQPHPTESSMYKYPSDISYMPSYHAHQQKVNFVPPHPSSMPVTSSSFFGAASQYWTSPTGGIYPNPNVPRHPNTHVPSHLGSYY
# Method in brief: (§1)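 Yeast served to express human transcription factors as GST fusions, which were then captured on glutathione beads and labelled with DNA barcodes. Pooled with a tag-only sample, they were incubated with 200 nmole of a 16-mer random double-stranded DNA library for 30 min at room temperature in Tris/NaCl/DTT/glycerol buffer, washed, crosslinked with 0.1% formaldehyde, ligated by proximity, amplified by PCR and sequenced. Dividing each hexamer's read frequency for a factor by its frequency for the tag-only sample gives the binding signal.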
# [2] = target: T2, ELK1 (Homo sapiens, UniProt P19419 1-428); settings: protein: recombinant; tags: N-terminal GST; dsDNA, one strand shown
# T2 sequence: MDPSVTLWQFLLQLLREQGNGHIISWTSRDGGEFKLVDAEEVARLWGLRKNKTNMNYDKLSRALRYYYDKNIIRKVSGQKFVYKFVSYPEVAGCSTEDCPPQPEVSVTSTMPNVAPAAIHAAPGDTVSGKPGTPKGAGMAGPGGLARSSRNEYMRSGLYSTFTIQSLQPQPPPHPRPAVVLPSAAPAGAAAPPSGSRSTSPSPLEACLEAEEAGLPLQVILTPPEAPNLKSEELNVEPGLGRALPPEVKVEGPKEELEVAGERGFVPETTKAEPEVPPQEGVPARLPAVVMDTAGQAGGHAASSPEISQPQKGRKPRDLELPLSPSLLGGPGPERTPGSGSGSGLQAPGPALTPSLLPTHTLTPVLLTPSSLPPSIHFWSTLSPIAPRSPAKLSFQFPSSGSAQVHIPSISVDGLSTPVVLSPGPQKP
# Method in brief: as §1
# [3] = target: T3, GABPA (Homo sapiens, UniProt Q06546 1-454); settings: protein: recombinant; tags: N-terminal GST; dsDNA, one strand shown
# T3 sequence: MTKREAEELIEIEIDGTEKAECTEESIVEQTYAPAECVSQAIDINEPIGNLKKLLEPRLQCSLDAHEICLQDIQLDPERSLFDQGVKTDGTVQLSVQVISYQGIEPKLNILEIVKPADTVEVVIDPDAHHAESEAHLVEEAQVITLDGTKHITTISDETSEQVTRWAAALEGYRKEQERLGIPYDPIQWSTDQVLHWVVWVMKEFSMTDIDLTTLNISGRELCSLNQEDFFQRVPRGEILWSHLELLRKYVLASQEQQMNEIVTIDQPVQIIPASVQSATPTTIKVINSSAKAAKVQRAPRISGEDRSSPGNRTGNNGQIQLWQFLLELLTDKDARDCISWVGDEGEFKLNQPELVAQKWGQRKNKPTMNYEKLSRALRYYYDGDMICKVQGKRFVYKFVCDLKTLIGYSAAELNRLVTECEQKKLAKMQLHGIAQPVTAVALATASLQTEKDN
# Method in brief: as §1
# [4] = target: T4, ERG (Homo sapiens, UniProt P11308 1-479); settings: protein: recombinant; tags: N-terminal GST; dsDNA, one strand shown
# T4 sequence: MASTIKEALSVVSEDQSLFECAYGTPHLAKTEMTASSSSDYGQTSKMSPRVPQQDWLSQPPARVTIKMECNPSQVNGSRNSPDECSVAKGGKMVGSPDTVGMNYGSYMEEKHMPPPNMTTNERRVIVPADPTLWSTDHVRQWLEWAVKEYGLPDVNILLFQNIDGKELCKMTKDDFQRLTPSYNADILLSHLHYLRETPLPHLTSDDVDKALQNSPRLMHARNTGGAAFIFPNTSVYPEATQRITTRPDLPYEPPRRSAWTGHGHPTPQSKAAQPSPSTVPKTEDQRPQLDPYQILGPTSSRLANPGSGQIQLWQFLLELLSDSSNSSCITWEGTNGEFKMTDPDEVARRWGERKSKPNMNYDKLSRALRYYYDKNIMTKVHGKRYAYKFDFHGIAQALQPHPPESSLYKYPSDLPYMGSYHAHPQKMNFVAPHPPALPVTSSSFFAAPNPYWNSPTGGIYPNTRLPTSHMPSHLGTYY
# Method in brief: as §1
# [5] = target: ELF1 (Homo sapiens, UniProt P32519 1-619); settings: protein: recombinant; tags: N-terminal GST; dsDNA, one strand shown
# Method in brief: as §1
# [6] = target: T5, EHF (Homo sapiens, UniProt Q9NZC4 1-300); settings: protein: recombinant; tags: N-terminal GST; dsDNA, one strand shown
# T5 sequence: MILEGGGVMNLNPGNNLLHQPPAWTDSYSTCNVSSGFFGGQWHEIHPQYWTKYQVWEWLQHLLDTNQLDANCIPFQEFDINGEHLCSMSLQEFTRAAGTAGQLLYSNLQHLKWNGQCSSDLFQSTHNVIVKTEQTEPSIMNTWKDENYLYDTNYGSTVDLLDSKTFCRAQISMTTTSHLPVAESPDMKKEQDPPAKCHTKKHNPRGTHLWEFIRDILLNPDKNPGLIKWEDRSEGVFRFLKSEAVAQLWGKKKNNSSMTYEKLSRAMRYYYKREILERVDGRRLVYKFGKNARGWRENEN
# Method in brief: as §1
# [7] = target: SPI1 (Homo sapiens, UniProt P17947 1-270); settings: protein: recombinant; tags: N-terminal GST; dsDNA, one strand shown
# Method in brief: as §1
# [8] = target: SPIB (Homo sapiens, UniProt Q01892 1-262); settings: protein: recombinant; tags: N-terminal GST; dsDNA, one strand shown
# Method in brief: as §1
# [9] = target: T6, ELK3 (Homo sapiens, UniProt P41970 1-407); settings: protein: recombinant; tags: N-terminal GST; dsDNA, one strand shown
# T6 sequence: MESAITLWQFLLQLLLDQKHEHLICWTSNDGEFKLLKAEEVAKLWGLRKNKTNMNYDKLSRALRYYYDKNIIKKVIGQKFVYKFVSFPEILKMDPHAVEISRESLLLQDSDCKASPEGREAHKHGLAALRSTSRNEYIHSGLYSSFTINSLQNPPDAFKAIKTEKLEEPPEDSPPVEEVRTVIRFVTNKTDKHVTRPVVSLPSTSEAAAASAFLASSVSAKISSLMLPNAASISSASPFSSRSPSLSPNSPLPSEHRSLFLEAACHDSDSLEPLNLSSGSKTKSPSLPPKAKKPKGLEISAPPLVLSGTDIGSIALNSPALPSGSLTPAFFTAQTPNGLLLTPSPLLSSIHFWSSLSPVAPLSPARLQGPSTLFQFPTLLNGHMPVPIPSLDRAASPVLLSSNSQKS
# Method in brief: as §1
# [10] = target: T7, FEV (Homo sapiens, UniProt Q99581 1-238); settings: protein: recombinant; tags: N-terminal GST; dsDNA, one strand shown
# T7 sequence: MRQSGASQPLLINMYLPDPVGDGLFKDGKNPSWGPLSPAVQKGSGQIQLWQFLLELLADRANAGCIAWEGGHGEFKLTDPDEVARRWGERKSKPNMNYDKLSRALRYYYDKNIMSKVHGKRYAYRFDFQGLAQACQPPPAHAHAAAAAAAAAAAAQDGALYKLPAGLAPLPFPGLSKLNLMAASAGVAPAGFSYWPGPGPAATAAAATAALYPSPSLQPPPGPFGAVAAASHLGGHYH
# Method in brief: as §1
# [11] = target: ETV5 (Homo sapiens, UniProt P41161 1-510); settings: protein: recombinant; tags: N-terminal GST; dsDNA, one strand shown
# Method in brief: as §1
# [12] = target: HSF1 (Homo sapiens, UniProt Q00613 1-529); settings: protein: recombinant; tags: N-terminal GST; chain copies: 3; dsDNA, one strand shown
# Method in brief: as §1
# [13] = target: T8, SPIC (Homo sapiens, UniProt Q8N5J4 1-248); settings: protein: recombinant; tags: N-terminal GST; dsDNA, one strand shown
# T8 sequence: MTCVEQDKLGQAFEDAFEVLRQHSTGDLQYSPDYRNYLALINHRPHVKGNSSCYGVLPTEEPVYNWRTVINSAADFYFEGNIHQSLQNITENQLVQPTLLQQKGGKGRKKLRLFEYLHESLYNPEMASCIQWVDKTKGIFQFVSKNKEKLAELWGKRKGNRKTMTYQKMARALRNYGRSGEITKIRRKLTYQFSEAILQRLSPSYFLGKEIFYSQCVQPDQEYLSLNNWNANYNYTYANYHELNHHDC
# Method in brief: as §1
# [14] = target: ELF4 (Homo sapiens, UniProt Q99607 1-663); settings: protein: recombinant; tags: N-terminal GST; dsDNA, one strand shown
# Method in brief: as §1
# [15] = target: T9, ELK4 (Homo sapiens, UniProt P28324-2 1-405); settings: protein: recombinant; tags: N-terminal GST; dsDNA, one strand shown
# T9 sequence: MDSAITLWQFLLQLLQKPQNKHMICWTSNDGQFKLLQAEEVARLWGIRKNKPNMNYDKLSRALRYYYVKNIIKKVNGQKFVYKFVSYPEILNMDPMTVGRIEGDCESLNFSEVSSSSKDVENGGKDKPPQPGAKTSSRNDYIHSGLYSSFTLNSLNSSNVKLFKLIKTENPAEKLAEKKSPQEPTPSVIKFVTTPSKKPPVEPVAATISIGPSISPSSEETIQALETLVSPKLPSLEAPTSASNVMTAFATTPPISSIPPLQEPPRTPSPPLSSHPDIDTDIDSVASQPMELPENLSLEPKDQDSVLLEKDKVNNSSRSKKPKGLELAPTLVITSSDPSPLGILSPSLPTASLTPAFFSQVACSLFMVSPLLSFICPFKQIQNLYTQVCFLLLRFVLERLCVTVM
# Method in brief: as §1
# [16] = target: T10, ETV2 (Homo sapiens, UniProt O00321 1-342); settings: protein: recombinant; tags: N-terminal GST; dsDNA, one strand shown
# T10 sequence: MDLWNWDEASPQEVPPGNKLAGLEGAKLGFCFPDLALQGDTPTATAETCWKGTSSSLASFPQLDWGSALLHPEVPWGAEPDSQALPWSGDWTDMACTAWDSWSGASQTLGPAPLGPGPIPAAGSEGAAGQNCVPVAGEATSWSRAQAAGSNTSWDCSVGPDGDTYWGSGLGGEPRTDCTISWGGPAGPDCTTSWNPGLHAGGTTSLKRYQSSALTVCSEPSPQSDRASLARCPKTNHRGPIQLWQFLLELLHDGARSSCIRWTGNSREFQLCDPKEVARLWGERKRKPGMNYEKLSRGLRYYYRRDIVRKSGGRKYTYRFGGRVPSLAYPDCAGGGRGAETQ
# Method in brief: as §1
# [17] = target: T11, ELF3 (Homo sapiens, UniProt P78545 1-371); settings: protein: recombinant; tags: N-terminal GST; dsDNA, one strand shown
# T11 sequence: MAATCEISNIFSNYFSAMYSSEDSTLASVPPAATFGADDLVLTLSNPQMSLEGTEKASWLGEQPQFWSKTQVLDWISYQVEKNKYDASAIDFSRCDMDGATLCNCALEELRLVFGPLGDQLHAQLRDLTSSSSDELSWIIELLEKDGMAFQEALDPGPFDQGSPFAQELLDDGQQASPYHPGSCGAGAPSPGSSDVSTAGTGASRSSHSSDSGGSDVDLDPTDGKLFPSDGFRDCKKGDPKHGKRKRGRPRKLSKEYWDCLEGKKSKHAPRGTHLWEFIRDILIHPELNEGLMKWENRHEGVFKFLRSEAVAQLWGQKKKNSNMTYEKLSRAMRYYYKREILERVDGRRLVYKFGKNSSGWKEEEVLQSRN
# Method in brief: as §1
# [18] = target: CRX (Homo sapiens, UniProt O43186 1-299); settings: protein: recombinant; tags: N-terminal GST; dsDNA, one strand shown
# Method in brief: as §1
# [19] = target: ETV1 (Homo sapiens, UniProt P50549 1-477); settings: protein: recombinant; tags: N-terminal GST; dsDNA, one strand shown
# Method in brief: as §1
# Sequence of ETV5 (P41161 whole entry): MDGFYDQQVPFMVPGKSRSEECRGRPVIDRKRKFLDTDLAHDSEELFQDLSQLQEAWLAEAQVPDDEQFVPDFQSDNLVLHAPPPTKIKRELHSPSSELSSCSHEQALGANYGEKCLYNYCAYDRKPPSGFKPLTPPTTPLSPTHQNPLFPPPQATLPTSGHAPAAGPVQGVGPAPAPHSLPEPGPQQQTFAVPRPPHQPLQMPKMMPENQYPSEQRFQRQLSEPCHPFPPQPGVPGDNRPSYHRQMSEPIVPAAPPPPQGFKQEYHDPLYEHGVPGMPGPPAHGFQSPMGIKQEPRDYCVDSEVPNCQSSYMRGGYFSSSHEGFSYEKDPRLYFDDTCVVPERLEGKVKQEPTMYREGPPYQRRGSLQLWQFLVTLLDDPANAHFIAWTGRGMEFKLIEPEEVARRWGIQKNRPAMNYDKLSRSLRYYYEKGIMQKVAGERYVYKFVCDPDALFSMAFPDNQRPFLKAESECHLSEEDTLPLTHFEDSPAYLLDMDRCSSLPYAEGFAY
# Sequence of ELF1 (P32519 whole entry): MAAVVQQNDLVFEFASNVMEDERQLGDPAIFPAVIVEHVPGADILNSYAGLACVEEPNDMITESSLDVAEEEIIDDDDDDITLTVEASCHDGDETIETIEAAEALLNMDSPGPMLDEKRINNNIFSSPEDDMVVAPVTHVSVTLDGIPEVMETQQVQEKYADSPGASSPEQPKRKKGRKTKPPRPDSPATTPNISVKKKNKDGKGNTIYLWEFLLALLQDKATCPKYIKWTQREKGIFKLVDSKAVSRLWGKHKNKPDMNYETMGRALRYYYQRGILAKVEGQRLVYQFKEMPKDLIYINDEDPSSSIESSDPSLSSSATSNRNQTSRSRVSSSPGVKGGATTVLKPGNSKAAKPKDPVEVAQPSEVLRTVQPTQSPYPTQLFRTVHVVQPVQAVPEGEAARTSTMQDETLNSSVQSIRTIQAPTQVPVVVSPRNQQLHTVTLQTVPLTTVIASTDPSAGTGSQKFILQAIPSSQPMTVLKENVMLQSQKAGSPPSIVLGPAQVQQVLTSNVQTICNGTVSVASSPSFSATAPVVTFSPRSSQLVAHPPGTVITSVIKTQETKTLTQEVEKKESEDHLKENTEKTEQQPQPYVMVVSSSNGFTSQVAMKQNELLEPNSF
# Sequence of HSF1 (Q00613 whole entry): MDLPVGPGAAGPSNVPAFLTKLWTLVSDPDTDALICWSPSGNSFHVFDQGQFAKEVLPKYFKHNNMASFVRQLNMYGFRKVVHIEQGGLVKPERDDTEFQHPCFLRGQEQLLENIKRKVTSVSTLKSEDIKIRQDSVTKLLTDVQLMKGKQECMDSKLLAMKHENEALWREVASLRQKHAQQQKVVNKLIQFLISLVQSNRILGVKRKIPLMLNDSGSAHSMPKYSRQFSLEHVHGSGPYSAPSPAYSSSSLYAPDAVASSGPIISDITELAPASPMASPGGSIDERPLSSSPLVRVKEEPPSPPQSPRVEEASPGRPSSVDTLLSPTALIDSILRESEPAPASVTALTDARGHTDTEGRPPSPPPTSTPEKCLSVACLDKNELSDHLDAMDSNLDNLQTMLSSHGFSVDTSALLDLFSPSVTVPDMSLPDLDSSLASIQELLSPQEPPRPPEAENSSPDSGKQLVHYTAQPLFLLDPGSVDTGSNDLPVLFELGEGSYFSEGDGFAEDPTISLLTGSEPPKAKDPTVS
# Sequence of ETV1 (P50549 whole entry): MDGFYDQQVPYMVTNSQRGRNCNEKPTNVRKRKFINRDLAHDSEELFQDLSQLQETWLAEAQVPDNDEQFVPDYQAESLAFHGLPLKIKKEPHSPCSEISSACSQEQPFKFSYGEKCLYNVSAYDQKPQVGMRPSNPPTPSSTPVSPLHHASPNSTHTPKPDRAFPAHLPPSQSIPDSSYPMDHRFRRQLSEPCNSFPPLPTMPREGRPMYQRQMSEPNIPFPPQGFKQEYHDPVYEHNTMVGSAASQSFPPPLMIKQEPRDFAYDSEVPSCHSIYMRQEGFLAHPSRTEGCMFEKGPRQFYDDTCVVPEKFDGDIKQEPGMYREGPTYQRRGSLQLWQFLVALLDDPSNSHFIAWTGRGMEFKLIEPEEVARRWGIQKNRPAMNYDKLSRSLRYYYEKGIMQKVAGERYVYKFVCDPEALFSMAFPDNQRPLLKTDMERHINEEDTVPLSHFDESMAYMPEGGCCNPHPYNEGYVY
# Sequence of SPIB (Q01892 whole entry): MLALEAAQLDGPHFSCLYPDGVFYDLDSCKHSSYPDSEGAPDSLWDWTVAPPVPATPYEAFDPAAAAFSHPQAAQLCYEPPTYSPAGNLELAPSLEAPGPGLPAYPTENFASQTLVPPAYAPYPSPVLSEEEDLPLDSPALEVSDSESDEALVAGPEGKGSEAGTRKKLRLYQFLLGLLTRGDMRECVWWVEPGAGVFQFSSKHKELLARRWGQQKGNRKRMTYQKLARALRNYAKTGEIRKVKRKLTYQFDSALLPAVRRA
# Sequence of CRX (O43186 whole entry): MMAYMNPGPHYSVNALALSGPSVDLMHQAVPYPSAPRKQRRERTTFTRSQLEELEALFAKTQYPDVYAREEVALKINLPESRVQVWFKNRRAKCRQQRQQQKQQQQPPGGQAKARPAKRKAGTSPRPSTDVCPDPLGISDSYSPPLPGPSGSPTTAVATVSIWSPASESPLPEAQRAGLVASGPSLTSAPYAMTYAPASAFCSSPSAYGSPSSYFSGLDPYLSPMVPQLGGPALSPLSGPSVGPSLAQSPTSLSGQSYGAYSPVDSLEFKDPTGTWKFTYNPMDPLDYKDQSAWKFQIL
# Sequence of ELF4 (Q99607 whole entry): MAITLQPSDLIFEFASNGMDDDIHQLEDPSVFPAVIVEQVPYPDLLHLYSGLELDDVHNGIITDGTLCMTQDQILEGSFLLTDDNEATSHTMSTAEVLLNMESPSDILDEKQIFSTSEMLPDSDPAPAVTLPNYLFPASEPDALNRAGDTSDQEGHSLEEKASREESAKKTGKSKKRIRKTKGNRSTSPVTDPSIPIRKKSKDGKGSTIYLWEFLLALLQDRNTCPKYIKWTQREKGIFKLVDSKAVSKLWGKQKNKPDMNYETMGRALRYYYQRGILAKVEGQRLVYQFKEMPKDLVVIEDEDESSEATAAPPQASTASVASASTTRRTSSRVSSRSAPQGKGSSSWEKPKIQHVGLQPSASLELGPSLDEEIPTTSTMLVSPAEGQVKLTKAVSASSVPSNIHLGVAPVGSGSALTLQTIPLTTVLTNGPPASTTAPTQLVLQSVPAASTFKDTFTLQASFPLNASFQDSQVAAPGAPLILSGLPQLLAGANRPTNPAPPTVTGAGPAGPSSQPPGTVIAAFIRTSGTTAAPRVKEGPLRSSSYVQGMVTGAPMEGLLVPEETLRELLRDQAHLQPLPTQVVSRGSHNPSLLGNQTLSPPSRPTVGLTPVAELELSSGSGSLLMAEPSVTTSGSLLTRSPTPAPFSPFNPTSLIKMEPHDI
sequence,measurement,setting,value
TTTCGT,binding signal,[1],"1.31 fold enrichment (6-mer frequency, TF over GST control)"
same,binding signal,[2],"1.38 fold enrichment (6-mer frequency, TF over GST control)"
same,binding signal,[3],"1.37 fold enrichment (6-mer frequency, TF over GST control)"
same,binding signal,[4],"1.23 fold enrichment (6-mer frequency, TF over GST control)"
same,binding signal,[5],"1.41 fold enrichment (6-mer frequency, TF over GST control)"
same,binding signal,[6],"1.46 fold enrichment (6-mer frequency, TF over GST control)"
same,binding signal,[7],"1.27 fold enrichment (6-mer frequency, TF over GST control)"
same,binding signal,[8],"1.47 fold enrichment (6-mer frequency, TF over GST control)"
same,binding signal,[9],"1.25 fold enrichment (6-mer frequency, TF over GST control)"
same,binding signal,[10],"1.35 fold enrichment (6-mer frequency, TF over GST control)"
same,binding signal,[11],"1.41 fold enrichment (6-mer frequency, TF over GST control)"
same,binding signal,[12],"1.48 fold enrichment (6-mer frequency, TF over GST control)"
same,binding signal,[13],"1.36 fold enrichment (6-mer frequency, TF over GST control)"
same,binding signal,[14],"1.34 fold enrichment (6-mer frequency, TF over GST control)"
same,binding signal,[15],"1.49 fold enrichment (6-mer frequency, TF over GST control)"
same,binding signal,[16],"1.32 fold enrichment (6-mer frequency, TF over GST control)"
same,binding signal,[17],"1.33 fold enrichment (6-mer frequency, TF over GST control)"
same,binding signal,[18],"1.43 fold enrichment (6-mer frequency, TF over GST control)"
same,binding signal,[19],"1.38 fold enrichment (6-mer frequency, TF over GST control)"
